Screens as filed in PubChem.
ELG1 genotox – qHTS screen for small molecules that induce genotoxicity in human embryonic kidney (HEK293T) cells expressing luciferase-tagged ELG1; HEK293T ELG1-luciferase reporter, luminescence, 16 h; Potency, µM (titrated, usually from 46 µM), most hits filed as activators; hit rate 1.3% among 330,000; AID 504466, 2011; further: nearly all actives have a fitted effect of over 60% in size
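Step 1: seed 2,000 HEK293T ELG1-luciferase cells per well. Step 2: add compound or DMSO, incubate 16 hr at 37 °C. Step 3: ONE-Glo, 30 min at room temperature, read luminescence.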
FLuc counter – qHTS profiling assay for firefly luciferase inhibitor/activator using purifed enzyme and Km concentrations of substrates (counterscreen for miR-21 project); Luciferin 4-monooxygenase (Photinus pyralis), P08659; Potency, µM (highest dose often 57.5 µM), actives largely listed as inhibitors; purified FLuc, Km substrates, luminescence inhibition; hit rate 6.9% among 360,000; AID 588342, 2011; further: nearly all actives have a fitted effect of over 55% in size
Target sequence (P08659 whole entry, looked up): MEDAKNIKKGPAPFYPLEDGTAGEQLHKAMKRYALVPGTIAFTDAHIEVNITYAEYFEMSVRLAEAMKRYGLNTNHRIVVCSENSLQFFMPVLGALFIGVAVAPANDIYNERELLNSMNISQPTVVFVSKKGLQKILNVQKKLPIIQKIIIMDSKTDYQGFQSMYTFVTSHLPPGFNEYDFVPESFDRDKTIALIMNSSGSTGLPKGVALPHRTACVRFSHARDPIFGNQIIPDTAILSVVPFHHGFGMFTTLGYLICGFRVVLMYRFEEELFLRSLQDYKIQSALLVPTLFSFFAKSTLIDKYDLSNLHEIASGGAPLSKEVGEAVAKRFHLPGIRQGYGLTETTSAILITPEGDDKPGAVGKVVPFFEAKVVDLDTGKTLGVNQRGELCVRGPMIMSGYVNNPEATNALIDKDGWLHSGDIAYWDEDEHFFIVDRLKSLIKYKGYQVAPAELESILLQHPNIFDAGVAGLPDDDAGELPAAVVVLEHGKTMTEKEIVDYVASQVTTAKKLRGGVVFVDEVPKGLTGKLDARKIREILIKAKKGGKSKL
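Biochemical qHTS of compounds, final roughly 60 µM downward over six points, against 10 nM purified firefly luciferase using Km concentrations of substrates (10 uM D-luciferin, 10 uM ATP) in Tris acetate pH 7.5 buffer; luminescence output.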
Rab9 promoter act – qHTS Assay for Rab9 Promoter Activators | hit rate 2.8% among 320,000 | Huh7 Rab9 promoter-luciferase reporter, luminescence, 24 h | Potency, µM (top dose mostly 9.22 µM), most hits filed as activators; further: nearly all actives have a fitted effect of over 60% in size
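Luminescence from Amplite-detected luciferase (10 minutes, ambient) reports Rab9 promoter activation. Before that, stable Rab9-luciferase Huh7 cells (1500/well, reduced-serum OP-MEM I plus 10% FBS) were exposed to compound for 24 hours at 37C.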
KinaseGlo FLuc – Counterscreen for Luciferase (Kinase-Glo TM) Inhibition; Luciferin 4-monooxygenase (Photuris pensylvanica), Q27757; Kinase-Glo luciferase, ATP luminescence, 8 min; Potency, µM (top dose mostly 38.3 µM), most hits filed as inhibitors; hit rate 0.28% among 200,000; AID 1379, 2008; further: nearly all actives have a fitted effect of over 60% in size
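Inhibition of Kinase-Glo luciferase light generation was assessed at 10 uM ATP in pH 7.2 imidazole buffer, with luminescence measured after eight minutes at ambient temperature.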
SMN2 splice enh – qHTS Assay for Enhancers of SMN2 Splice Variant Expression; HEK293 SMN2-luciferase splicing reporter, luminescence, 30-36 h; Potency, µM (top dose mostly 46.1 µM), usual class: activators; hit rate 2.8% among 210,000; further: nearly all actives have a fitted effect of over 55% in size
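HEK293 cells carry an SMN2 […]–luciferase reporter in which exon 7 inclusion puts luciferase in frame. Cells were plated 10-12 h before compound addition, then incubated 30-36 h at 37C. ONE-Glo luminescence was read; sodium butyrate at 4.5 mM final served as control.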
NPC1 promoter act – qHTS Assay for NPC1 Promoter Activators | AID 485313, 2010 | Potency, µM (highest dose often 9.22 µM), usual class: activators | Huh7 NPC1 promoter luciferase reporter, 24 h | hit rate 2.4% among 320,000; further: nearly all actives have a fitted effect of over 60% in size
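Compounds in DMSO were transferred onto Huh7 NPC1-luciferase reporter cells pre-incubated 2 h; after 24 h at 37 °C, Amplite reagent was dispensed and luminescence recorded 10 min later.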
Hits are given with their value; . = inactive; ? = inconclusive; / = no result shown; ! = not confirmed by another sample; [ ] = dose if it differs, or a comment. This is a sample that favours compounds with a hit; in the whole collection about 7.5% have one here. The call rests on the fitted dose curve; in most records, active means well fitted curve in the direction sought with a large enough effect; inconclusive means small, poorly fitted or top-dose-only effect, or another doubt; inactive means no such curve, though single readings can be large; an effect the other way counts as inactive or inconclusive.

SMILES | ELG1 genotox | FLuc counter | Rab9 promoter act | KinaseGlo FLuc | SMN2 splice enh | NPC1 promoter act
Cc1ccccc1-n1c(C)cc(/C=N/Nc2ccc([N+](=O)[O-])cn2)c1C | ? | ? | ? | . | . | ?
COc1cc(Cl)ccc1OCc1cc(C(=O)NCCCN2CCCC2=O)no1 | . | 21µM | . | / | / | .
COc1ccc(-c2ccc(SCC(=O)N3CCCC3)nn2)cc1OC | . | ? | . | . | . | .
Cc1ccc(NCc2nc3ccccc3n2C)cc1C | ? | 4.8µM | 2.8µM | / | / | 3.5µM
CCOc1cc2[nH]c(=O)n(CCCCC(=O)N3CCN(c4ccccc4)CC3)c(=O)c2cc1OCC | / | . | / | / | / | /
O=C(CSc1ncccc1-c1nc2ccccc2[nH]1)Nc1ccc2c(c1)OCCO2 | . | 26.9µM | . | . | .[1.84 µM] | .
NC(=O)c1ccc(NCC2CCCO2)c([N+](=O)[O-])c1 (stereo not drawn) | . | . | . | / | / | .
Cc1cccn2c(=O)c3cc(C(=O)N4CCCC(C)C4)sc3nc12 (stereo not drawn) | . | ? | . | / | / | .
CCN(CCn1cccn1)C(=O)c1cc(COc2ccccc2SC)on1 | ? | 8.49µM | 3.55µM | / | / | 2µM
Cc1nc(C)c(C(=O)Nc2cccc(Cl)c2)o1 | . | . | . | . | . | .
O=C(NC1CC1)C1CCCN1S(=O)(=O)c1ccc2ccccc2c1 (stereo not drawn) | . | . | . | . | 11.2µM | .
COc1cc2ccccc2cc1C(=O)Nc1ccc(Cl)c(-c2nc3ccccc3o2)c1 | / | . | / | / | . | /
O=C(Nc1ccc2nn(-c3ccc(F)cc3)nc2c1)c1cccnc1 | . | . | . | . | . | .
COc1ccc(Cl)cc1C(=O)Nc1sc2c(c1C(=O)OC(C)C)CCCC2 | / | . | / | / | . | /
N#Cc1ccc(-c2csc(N3CCC(C(N)=O)CC3)n2)cc1 | / | . | / | / | / | /
COC(=O)CSc1nnc(SCc2ccc(Cl)cc2)s1 | . | 17µM | . | . | . | .
CCOc1ccccc1CNS(=O)(=O)c1cc2c(cc1C)NC(=O)CO2 | / | . | / | / | / | /
Cc1ccc(-n2nc3ccc(N)cc3n2)cc1C | 0.92µM | 0.48µM | 0.5µM | / | / | 1.6µM
O=C(O)COc1ccc(Br)cc1/C=N\Nc1ccccn1 | . | ? | . | / | / | .
Cc1nc(C(=O)Nc2ccccc2)sc1C(=O)Nc1ccccc1 | . | 13µM | 3.5µM | / | / | 3.5µM
CN(C(=O)c1cc2ccccc2cc1O)C1CCCCC1 | . | . | . | / | / | .
CN(c1ccccc1)c1ncnc2c1cnn2C | / | . | / | / | / | /
COc1cccc(NC(=O)c2cnc(SCC(=O)N3CCCc4ccccc43)n(C)c2=O)c1 | / | . | / | / | / | /
Cc1sc(NC(=S)NC(=O)C(C)(C)C)c(C(N)=O)c1C | ? | 4.8µM | ? | . | ? | ?
COc1ccc(-n2nc3cc(C)c(NC(=S)NC(=O)c4ccccc4C)cc3n2)cc1 | ? | 2.4µM | . | . | . | .
SMILES | ELG1 genotox | FLuc counter | Rab9 promoter act | KinaseGlo FLuc | SMN2 splice enh | NPC1 promoter act
Cc1cc2oc(=O)c(CC(=O)O)c(C)c2c2occ(C(C)(C)C)c12 | . | 21.3µM | . | / | / | ?
C=CCn1c(NCc2ccc(N(C)C)cc2)nc2ccccc21 | . | 23.9µM | . | . | . | .
CCc1ccc(C(=O)/C=C/Nc2ccc(S(=O)(=O)Nc3onc(C)c3C)cc2)cc1 | . | 11µM | ? | . | . | .
FC(F)(F)c1ccc(C2[C@H]3CN(CC4CCCCC4)[C@H](c4ccccc4)C34CC2(c2ccccc2)C4)cc1 (stereo partly drawn) | / | / | / | . | . | /
COc1ccccc1OCC(=O)Nc1cccc(-c2nc3ccccc3o2)c1 | . | 7.6µM | . | . | . | .
O=C(Nc1ccc([N+](=O)[O-])cc1Cl)c1cc(Cl)ccc1O | ? | 0.213µM | 0.1µM | . | 25.1µM! | 0.0651µM
Cc1oc2c(C)c3oc(=O)c(CCC(=O)N4CCCCC4)c(C)c3cc2c1C | / | . | / | / | . | /
Cc1cccc(OC(=O)c2ccc3nccnc3c2)c1 | . | 15µM | . | . | . | .
Oc1cc2ccccc2nc1-c1ccccc1Cl | . | . | . | / | / | .
O=c1c2ccccc2nc(/C=C/c2c[nH]c3ccccc23)n1CCO | . | 10.7µM | ? | . | / | ?
